The source of these data is PubChem BioAssay (NCI).

The panel holds about 83,000 compounds, 20% with a hit somewhere; the sample as a whole holds those more often.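 Method: cells in 96-well plates; compound added at one concentration; 48 h incubation; percent growth measured; values under 10 scored active.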 A number with no mark means an inactive call. Calls of active or inactive are those of the source.

Some test systems named below: HCT-15 colon; HT29 colon; SNB-75 CNS; SNB-19 CNS; U251 CNS; PC-3 prostate; SK-MEL-5 melanoma; UACC-62 melanoma; LOX IMVI melanoma; SK-MEL-28 melanoma; SK-MEL-2 melanoma; UO-31 renal; TK-10 renal; ACHN renal; CAKI-1 renal; A498 renal; CCRF-CEM leukemia; MOLT-4 leukemia; SN12C renal; EKVX NSCLC.
What all share (assay): NCI-60 one-dose screen, 48 h (100 = growth as untreated, 0 = no growth, -100 = all killed)
Common to all, as to details: 10 µM unless noted

On to `C[C@@H]1CN(Cc2ccc(/C=C/c3n[nH]c4ccc5nc(-c6cn[nH]c6C(F)(F)F)c6c(c5c34)CCCC6)cc2)C[C@H](C)O1`, for which the growth in the experiment with HCT-15 colon is 7.35% (active); with HT29 colon, 7.17% (active); in the experiment with SNB-75 CNS, -4.9% (active); in the experiment on SNB-19 CNS, 57.1%; in the experiment on U251 CNS, 46.1%; with PC-3 prostate it was 22.7%. Moreover, the growth in the experiment on SK-MEL-5 melanoma is 40.3%; in the experiment on UACC-62 melanoma, 44.3%; with LOX IMVI melanoma it was 8.23% (active); in the experiment with SK-MEL-28 melanoma, 40.6%; in the experiment on SK-MEL-2 melanoma, 57.6%; in the experiment with UO-31 renal, 4.93% (active). For the same compound, the growth is 32.5% in the experiment with TK-10 renal; 10.8% in the experiment with ACHN renal; 1.97% (active) with CAKI-1 renal; 3.16% (active) in the experiment with A498 renal; 15.4% with CCRF-CEM leukemia; 12.6% in the experiment on MOLT-4 leukemia.
In the case of `COc1cc(C2CC(c3cccc(Nc4ccncc4)c3)=NN2c2ccccc2)cc(OC)c1OC` (stereo not drawn), the growth with HCT-15 colon was 28.2%; in the experiment on HT29 colon it was 1.04% (active); in the experiment on SNB-75 CNS it was 44.2%; with SNB-19 CNS, 68.1%; in the experiment on U251 CNS, 19.7%; with PC-3 prostate, 30.2%. The growth is -52.5% (active) in the experiment on SK-MEL-5 melanoma; 96.2% in the experiment on UACC-62 melanoma; 33.8% in the experiment on LOX IMVI melanoma; 5.22% (active) in the experiment on SK-MEL-28 melanoma; 83.1% in the experiment with SK-MEL-2 melanoma; 62.5% in the experiment with SN12C renal. In addition, the growth was 53.3% in the experiment on UO-31 renal; 82.8% in the experiment on TK-10 renal; 65.6% with ACHN renal; 43.6% with CAKI-1 renal; 74.9% with A498 renal; 6.7% (active) in the experiment with CCRF-CEM leukemia. For the same compound, the growth in the experiment with MOLT-4 leukemia is 1.73% (active).
Turning to `CCn1cc(C2NC(=O)c3ccccc3N2)c2cccc(C)c21` (stereo not drawn), the growth in the experiment on HCT-15 colon is 18.6%; in the experiment with HT29 colon, -22.9% (active); in the experiment with SNB-75 CNS, -26.9% (active); in the experiment on SNB-19 CNS, 32.9%; with U251 CNS, 3.94% (active); with PC-3 prostate, 22%. For the same compound, the growth is 16.8% with SK-MEL-5 melanoma; 27.6% with UACC-62 melanoma; 56.5% with SK-MEL-28 melanoma; 2.54% (active) with SK-MEL-2 melanoma; 29.4% with EKVX NSCLC; 23.9% with SN12C renal. Moreover, the growth in the experiment on UO-31 renal was 38.7%; in the experiment on TK-10 renal, 33.6%; in the experiment on ACHN renal, 26.8%; with CAKI-1 renal it was 32.6%; in the experiment with A498 renal, -17.4% (active); in the experiment on CCRF-CEM leukemia, -3.39% (active). For the same compound, in the experiment with MOLT-4 leukemia, the growth was 10.9%.
For the compound `N#C/C(=C\c1ccc(Br)cc1)n1nnc2cccc(F)c21`, the growth with HCT-15 colon is 1.81% (active); in the experiment with HT29 colon it was 11.8%; in the experiment with SNB-75 CNS it was -24.8% (active); in the experiment on SNB-19 CNS it was 25.6%; in the experiment with U251 CNS, 15.6%; with PC-3 prostate, 29%. Besides, the growth with SK-MEL-5 melanoma is 1.82% (active); in the experiment with UACC-62 melanoma it was 22.7%; in the experiment with LOX IMVI melanoma, -56.3% (active); in the experiment with SK-MEL-28 melanoma, 49.5%; in the experiment on SK-MEL-2 melanoma, 22.3%; with SN12C renal it was 4.62% (active). Further, the growth in the experiment with UO-31 renal was 2.69% (active); in the experiment on TK-10 renal, 15.6%; in the experiment with ACHN renal, 20.2%; with CAKI-1 renal, 18.2%; in the experiment with CCRF-CEM leukemia, -2.73% (active); with MOLT-4 leukemia, 1.33% (active).
As for `COc1ccc(C(=O)c2cc(C)c(OC)c(C)c2)c(OC)c1N(C(=O)C(Cl)Cl)C(=O)C(Cl)Cl`, the growth is 7.03% (active) in the experiment on HCT-15 colon; 1.22% (active) with HT29 colon; 56.4% in the experiment with SNB-75 CNS; 26.4% in the experiment with SNB-19 CNS; 19.2% in the experiment with U251 CNS; 18.1% with PC-3 prostate. Besides, the growth in the experiment on SK-MEL-5 melanoma was 0.812% (active); in the experiment on UACC-62 melanoma, 38.8%; in the experiment on LOX IMVI melanoma, 20.3%; in the experiment on SK-MEL-28 melanoma it was 49.8%; in the experiment with SK-MEL-2 melanoma it was 27.2%; in the experiment with EKVX NSCLC, 56.9%. The growth in the experiment on UO-31 renal was 37.8%; with TK-10 renal, 43.8%; with ACHN renal, 22.2%; with CAKI-1 renal it was 43.2%; in the experiment with CCRF-CEM leukemia it was 10.7%; in the experiment with MOLT-4 leukemia it was 22.6%.
Consider `COc1ccc(-c2nc(SC(C)C)nc(NNC(N)=O)c2C#N)cc1`, for which the growth is 58.6% with HCT-15 colon; 106% in the experiment on HT29 colon; 59.1% in the experiment on SNB-75 CNS; 89% in the experiment with SNB-19 CNS; 93.5% in the experiment with U251 CNS; 75.9% in the experiment on PC-3 prostate. The growth in the experiment on SK-MEL-5 melanoma is 89.1%; in the experiment with UACC-62 melanoma, 85.8%; with SK-MEL-28 melanoma it was 93%; in the experiment on SK-MEL-2 melanoma it was 92.9%; in the experiment with EKVX NSCLC, 99.2%; in the experiment with SN12C renal, 83.9%. The growth in the experiment on UO-31 renal is 68.2%; with TK-10 renal it was 97.1%; in the experiment with ACHN renal it was 90.1%; in the experiment on CAKI-1 renal, 72.2%; with A498 renal it was 90.2%; in the experiment with CCRF-CEM leukemia, 88.3%. Further, the growth with MOLT-4 leukemia is 78.6%.
Consider `Nc1nnc2cc(Cl)ccc2n1`, for which the growth in the experiment on HCT-15 colon is 94.2%; in the experiment with HT29 colon, 119%; in the experiment with SNB-75 CNS, 91.6%; in the experiment on SNB-19 CNS, 104%; with U251 CNS, 98.4%; in the experiment on PC-3 prostate, 77%. For the same compound, the growth in the experiment with SK-MEL-5 melanoma is 102%; with UACC-62 melanoma it was 93.1%; in the experiment on SK-MEL-28 melanoma, 114%; in the experiment on SK-MEL-2 melanoma, -25.9% (active); in the experiment on EKVX NSCLC, 112%; in the experiment with SN12C renal, 90.1%. The growth is 89.8% in the experiment on UO-31 renal; 136% in the experiment with TK-10 renal; 89.9% in the experiment with ACHN renal; 112% in the experiment on CAKI-1 renal; 54% in the experiment on A498 renal; 87.7% with CCRF-CEM leukemia. The growth in the experiment on MOLT-4 leukemia is 111%.
Turning to `Cc1c([N+](=O)[O-])cc(C(C)(C)C)cc1[N+](=O)[O-]`, the growth with HCT-15 colon was 105%; with HT29 colon it was 87.2%; with SNB-75 CNS, 89.4%; in the experiment on SNB-19 CNS, 102%; in the experiment on U251 CNS it was 95.4%; with PC-3 prostate, 95.3%. Moreover, the growth with SK-MEL-5 melanoma is 99.7%; in the experiment on UACC-62 melanoma, 103%; in the experiment with LOX IMVI melanoma it was 97.2%; in the experiment with SK-MEL-28 melanoma it was 99.2%; in the experiment on SK-MEL-2 melanoma it was 71.5%; in the experiment with EKVX NSCLC, 98.6%. Besides, the growth is 98.7% with UO-31 renal; 104% in the experiment with ACHN renal; 98% in the experiment on CAKI-1 renal; 93.8% in the experiment on A498 renal; 106% in the experiment on CCRF-CEM leukemia; 95.9% with MOLT-4 leukemia.
